PubChem BioAssay
Active and inactive are the calls of the source.

Test: E. coli acrAB mutant growth effects, primary screen, E. coli filamentation inducers, strain DRC39, OD650, 24 h (AID 1178);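 note: growth measured as culture turbidity by optical density at 650 nm; test concentration not given here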
Settings: higher = more signal, called active from +8 up or from −8 down

z-score, inactive:
CCOC(=O)[C@H]1C/C=C/C[C@H](C(=O)OCC)C(=O)O[C@H]2[C@@H](OC)O[C@H](CO)[C@@H](OC(=O)c3c(OC)cccc3OC)[C@@H]2OC1=O 0.0332
C=C(CCCC)/C(=C/C[C@H](OC(=O)c1ccncc1)c1ccccc1OCCO)c1cnc2ccccc2c1 0.133
CCN(CC)c1ccc(N2CC=CC34O[C@@H]5C=CCCOC(=O)C5[C@H]3C(=O)N(CCCCCCO)[C@@H]4C2=O)cc1 (stereo partly specified) 1.07
COC(=O)[C@@]1(Cc2ccc(OC)cc2)[C@H]2c3cc(C(=O)N4CCCC4)n(CCN4CNCC4=O)c3C[C@H]2CN1C(=O)c1ccccc1 -0.146
CCC(CC)C(O)C1C=CC2C(=O)NC(=O)C2N1Nc1ccccn1 (stereo unspecified) -0.485
O=C(CS)NCCCCCCNC(=O)[C@@H]1C[C@@H]2C(=O)NCC(=O)N2[C@@H]1c1cccc(OCCO)c1 0.713

Test: E. coli acrAB mutant growth effects, primary screen, E. coli filamentation inducers, strain DRC39, OD650, 48 h (AID 1179);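 note: screen aims at cell division blockers that make cells filament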
Settings: E. coli DRC39 delta-acrAB growth, higher = more signal, called active from +8 up or from −8 down

z-score, inactive:
COCC(=C=CC[C@@H](O)c1cccc(OCCO)c1)C[C@@H](O)c1ccccn1 0.604
C[C@@]1([C@@H](NC(=O)c2ccc(-c3ccccc3)cc2)c2ccc(Cl)cc2)C[C@H]1C1CCCCC1 -0.561
CCc1cccc(NC(=O)O[C@H]2[C@H](OC(=O)Nc3ccccc3-c3ccccc3)[C@@H](OC(=O)Nc3ccccc3-c3ccccc3)[C@@H](OC)O[C@@H]2CO)c1 -0.361
C=C[C@H](CO[Si](CC)(CC)CC)N(Cc1ccc(OC(C)=O)c(OC)c1)S(=O)(=O)c1ccc(Br)cc1 1.67
C[C@H]1NC(=O)[C@@]23C(=O)N[C@@H](Cc4ccccc4)C2[C@H](C)[C@@]2(C)O[C@H]2C3/C=C/C/C=C\CNC(=O)[C@@H]2CCCN2C1=O (stereo partly specified) 0.534
CCS[C@H]1[C@@H](C(=O)O)[C@H](c2ccc(C)cc2)N(S(=O)(=O)c2ccc(C)cc2)[C@@H]1CC 0.843
COCCOC(=O)N1C(=O)[C@@]2(c3ccccc31)[C@H](C(=O)N1CCc3cc(OC)c(OC)cc3C1)[C@H]1C(=O)O[C@H](c3ccccc3)[C@H](c3ccccc3)N1[C@@H]2c1ccc(OCCO)cc1 0.144
[N-]=[N+]=Nc1ccccc1[C@H]1OC(c2ccc(OCCCO)cc2)=N[C@@]1(CCS(=O)(=O)c1ccccc1)C(=O)NCC(O)CO (stereo partly specified) -0.878
[N-]=[N+]=NCc1ccccc1[C@@H]1OC(c2ccc(OCCCO)cc2)=N[C@]1(Cc1ccccc1)C(N)=O -0.492
C=C(CCCC)C(=O)CC[C@@H](OC(=O)c1ccccc1-c1ccccc1C(=O)O)c1ccc(OCCO)cc1 -0.297
O=C(CS)NCCCCCCNC(=O)[C@@H]1C[C@@H]2C(=O)N[C@@H](Cc3ccccc3)C(=O)N2[C@@H]1c1cccc(OCCO)c1 0.0288
CC(C)C(O)C1C=CC2C(=O)N(c3ccccc3)C(=O)C2N1Nc1ccc([N+](=O)[O-])cc1 (stereo unspecified) -0.347
CC(C)N1C(=O)[C@@]2(Cc3ccccc31)c1ccccc1C(=O)N(Cc1ccccc1Cl)[C@H]2c1ccc(CO)cc1 0.659
C=CCC(OC(C)=O)[C@@H]1[C@@H](N(Cc2cc3ccccc3o2)C(=O)c2cccc3ccccc23)c2cc(OCCCO)ccc2N1C(=O)c1ccc(-c2ccccc2)cc1 (stereo partly specified) -0.11
C=CCC(OC(C)=O)[C@@H]1[C@@H](N(Cc2ccc(-c3ccccc3)cc2)C(=O)Cc2ccc(OC)cc2)c2cc(OCCCO)ccc2N1C(=O)Cc1ccc2ccccc2c1 (stereo partly specified) -0.851
Cc1ccc(S[C@]2(C(=O)O)CC(=O)N(C(C)C)[C@@H]2c2ccc(CO)cc2I)cc1 1.42
O=C1O[C@@H](c2ccccc2)[C@@H](c2ccccc2)N2[C@@H](c3ccccc3OCCO)[C@]3(C(=O)Nc4ccc(C#CC5=CCCCC5)cc43)[C@@H](C(=O)N3CCCCCCC3)[C@H]12 -0.576
O=C1OCCC/C=C\[C@H]2OC34C=CCN(Cc5ccccc5)C(=O)[C@H]3N(CCCO)C(=O)[C@@H]4C12 (stereo partly specified) 0.59
COC(=O)[C@@]1(Cc2ccc(OC)cc2)[C@H]2c3cc(C(=O)N(C)C)n(Cc4ccc(S(C)(=O)=O)cc4)c3C[C@H]2CN1C(=O)c1ccccc1 -0.441
CC(C)C[C@@H]1NC(=O)[C@H](C(C)C)NC(=O)[C@@]23C(=O)N[C@@H](Cc4ccccc4)C2[C@H](C)[C@@]2(C)O[C@H]2C3/C=C/CC/C=C/CNC1=O (stereo partly specified) 0.408
